# dFosB act-1 = activators of delta FosB homodimer, primary screen, biochemical, fluorescence polarization, TAMRA-CDK5 oligo, single point. Protein FosB (Mus musculus), P13346. purified delta FosB; percent of positive-control signal above neutral wells. activation, % at 25 µM. 340,000 compounds, 0.99% hits. AID 493131, 2011;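 active means mean activation above about 17%, with every replicate also reaching it, limit read from the data, passing the limit was not always enough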
# Target sequence (P13346 whole entry, looked up): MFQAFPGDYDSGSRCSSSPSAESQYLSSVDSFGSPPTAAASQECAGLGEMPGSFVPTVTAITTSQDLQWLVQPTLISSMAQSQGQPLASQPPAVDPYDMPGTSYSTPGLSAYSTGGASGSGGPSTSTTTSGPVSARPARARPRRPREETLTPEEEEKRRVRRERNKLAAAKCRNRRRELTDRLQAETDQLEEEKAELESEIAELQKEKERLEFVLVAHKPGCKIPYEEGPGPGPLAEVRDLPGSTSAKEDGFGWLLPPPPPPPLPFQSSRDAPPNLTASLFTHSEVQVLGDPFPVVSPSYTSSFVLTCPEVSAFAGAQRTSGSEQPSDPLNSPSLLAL
# EBNA-1 inh = EBNA-1 DNA-binding inhibitors, primary screen, biochemical, fluorescence polarization; inhibition, % at 14.8 µM; 300,000 compounds, 0.34% hits; in the data active means inhibition above about 28%
# ZTA DNA inh = ZTA (EBV) inhibition in EBNA-1 counter-screen | P03206 | ZTA-DNA binding, fluorescence polarization | 320,000 compounds, 0.15% hits | inhibition, % at 11 µM; in the data active means inhibition above about 33%
# Target sequence (P03206 whole entry, looked up): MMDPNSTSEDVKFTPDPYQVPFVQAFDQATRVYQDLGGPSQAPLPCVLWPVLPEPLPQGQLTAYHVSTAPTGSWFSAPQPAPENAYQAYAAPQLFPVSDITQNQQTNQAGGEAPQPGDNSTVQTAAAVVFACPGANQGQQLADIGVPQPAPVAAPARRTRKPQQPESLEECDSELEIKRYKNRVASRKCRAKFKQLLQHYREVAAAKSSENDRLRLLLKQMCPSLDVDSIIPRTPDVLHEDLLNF
# PolyA inh = polyadenylation inhibitors in yeast reporter cells, primary screen, luminescence, S. cerevisiae; activity score, % at 12 µM; S. cerevisiae SKY197-pL101 polyadenylation reporter, beta-gal luminescence; efflux-impaired pdr1/pdr3 knockout yeast; score 100 = 6 SD above DMSO; 300,000 compounds, 0.02% hits;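 active means lowest replicate activity score at least 50, where 100 means six control SD above control mean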;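 further: yeast exposed to compound for 9 h at 30 °C; higher score means more reporter readthrough which indicates perturbed polyadenylation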
# NALP1 yeast inh = NALP1 inflammasome inhibitors in reconstituted yeast, colorimetric, S. cerevisiae, triplicate retest; 280,000 compounds, 0.61% hits; S. cerevisiae NALP1/ASC/caspase-1 growth, X-gal OD620, 72 h; inhibition, % at 10 µM; AID 2071, 2009; in the data active means inhibition mostly above about 24%, no sharp cut-off; inactive means mostly below about 32%
# NALP3 yeast inh = NALP3 inflammasome inhibitors in reconstituted yeast, primary screen, luminescence, uHTS | AID 2825, 2010 | 330,000 compounds, 0.39% hits | inhibition, % at 10 µM | Yeast reconstituted NLRP3/ASC/caspase-1, beta-gal luminescence, 24 h;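 active means inhibition of 50% or more; inactive means inhibition below 50%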;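 further: plate controls were induced DMSO wells for no effect and uninduced yeast grown without galactose for full effect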
# NALP3 confirm = NALP3 inhibitors retested in yeast, confirmation, luminescence, single concentration; AID 435006, 2010; shares compounds with NALP3 yeast inh; 1,300 compounds, 81% hits; yeast expressing human NALP3; inhibition, % at 10 µM; in the data active means inhibition above about 48%
# Casp1 ASC ctr = CASP1-PYCARD signaling inhibition in yeast, confirmatory test, counterassay for NLRP3 inhibitor program, one-dose. inhibition, % at 10 µM. shares compounds with NALP3 yeast inh. 1,000 compounds, 66% hits. yeast expressing Caspase-1-ASC, luminescence counter screen
# NALP3 retest = NALP3 inhibitors in yeast, repeat test, confirmation, luminescence, single concentration, retest | inhibition, % at 10 µM | 1,000 compounds, 53% hits | shares compounds with NALP3 yeast inh | yeast expressing human NALP3, luminescence read-out
# dFosB act-2 = activators of mouse delta FosB DNA binding, confirmation, biochemical, fluorescence polarization, TAMRA-CDK5 oligo, cherry-picked samples; shares compounds with dFosB act-1; purified delta FosB; normalised: neutral wells 0, positive control 100; activation, % at 24.9 µM; 2,400 tested, under 10 active; AID 588690, 2011;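 active means highest replicate activation at or above 34% and every replicate reaching that threshold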;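 further: higher polarization means more probe DNA bound by delta FosB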
# Starred values were filed as active, the others as inactive; nt = no result given; ! = a repeat was not active. Compounds with a hit are over-represented: about 2.2% of the library has one in this group of screens. Unless noted, no stated cut-off is given here; in the data, active means inhibition above about 50%; inactive means the rest.
SMILES,dFosB act-1,EBNA-1 inh,ZTA DNA inh,PolyA inh,NALP1 yeast inh,NALP3 yeast inh,dFosB act-2,others
O=S(=O)(Cc1ccccc1)c1ccccc1-c1nnc(-c2ccccc2)o1,32*,-8,-10,-17,28,25,6,
Cc1onc(-c2ccccc2)c1C(=O)Nc1ccccc1NC(=O)c1c(-c2ccccc2)noc1C,-2,13,9,-7,9,7,nt,
O=C(O)CCC(=O)N1CCC(n2nnc3cc(C(F)(F)F)ccc32)CC1,-5,-3,0,-1,nt,-1,nt,
O=C(COc1ccc(F)cc1)Nc1cc(Cl)ccc1-n1cncn1,26*,-4,0,8,nt,63*,6,NALP3 confirm=70*;Casp1 ASC ctr=56*;NALP3 retest=49
CCOCCCNCc1ccc(OCc2ccccc2C)c(OC)c1,-9,5,10,-17,13,10,nt,
Cc1cnc(C(=O)Nc2ccc(S(=O)(=O)NCC(C)C)cc2)cn1,5,4,-8,-4,5,3,nt,
CC(=O)Nc1cccc(NC(=O)CSc2n[nH]c(-c3ccccc3)n2)c1,-8,nt,3,nt,nt,-1,nt,
CCC(C)c1ccccc1OCC(=O)NN1C(=O)c2ccccc2C1=O (configuration not stated),-5,7,-1,-3,16,18,nt,
O=C(COC(=O)Cc1n[nH]c(=O)c2ccccc12)Nc1ccc(Cl)cn1,-12,nt,-27,nt,nt,24,nt,
Cc1ccnc(NC(=O)C(Cc2ccccc2)NC(=O)c2ccccc2)c1 (configuration not stated),-5,nt,-8,nt,nt,10,nt,
Cc1sc2nc(CSCC(=O)Nc3cc(F)ccc3F)[nH]c(=O)c2c1C,-15,nt,0,nt,nt,14,nt,
CC1=CC(C)C(/C=N/N=C(N)N)C(C)C1 (configuration not stated),-9,-3,-7,-9,7,31,nt,
CC(=O)Nc1ccc(NC(=O)C(C)OC(=O)c2cccc(S(=O)(=O)N3CCCCC3)c2)cc1 (configuration not stated),32*,2,10,-2,12,1,-4,
CC(=O)c1cccc(NC(=O)Cn2cnc(S(=O)(=O)N3CCC(C)CC3)c2)c1,50*,-3,9,-17,14,0,0,
COc1ccc(C(=O)C(C)OC(=O)CCN2C(=O)C3CC=CCC3C2=O)cc1 (configuration not stated),-9,nt,-1,nt,nt,21,nt,
CS(=O)(=O)c1ccc2nc(NC(=O)c3cc(-c4ccccc4)nn3-c3ccccc3)sc2c1,29*,5,-18,17,12,16,7,
CC/C(=N\NC(=O)CSCc1ccccc1Br)c1ccc2c(c1)OCCO2,20*,10,29,13,5,21,0,
Cc1cccc(C)c1N/C=C/c1onc(C)c1[N+](=O)[O-],-5,3,-1,18,27,16,nt,
Cc1cccc(N2C(=O)c3ccc(C(=O)Nc4ccccn4)cc3C2=O)c1,62*,-19,-9,-5,25,22,5,
O=C(COC(=O)c1n[nH]c2ccccc12)Nc1ccccc1F,3,nt,nt,nt,nt,13,nt,
O=C(CSc1nc2c([nH]c3ccccc32)c(=O)n1-c1cccc(Cl)c1)N1CCOCC1,55*,37*,10,10,1,10,4,
CN(C)CCCN(C(=O)c1cc(-c2cccs2)nc2ccccc12)c1nc2ccc(F)cc2s1,28*,9,-16,-4,29,52*,5,NALP3 confirm=65*;Casp1 ASC ctr=50*;NALP3 retest=46
COc1ccc(CC(=O)Nc2ccc(-c3noc(-c4cc(OC)c(OC)c(OC)c4)n3)cc2)cc1,21*,8,14,nt,4,58*,11,NALP3 confirm=24
O=C(O)c1ccc(/C=N/Nc2nc3ccccc3[nH]2)cc1,25*,-6,6,14,11,-17,0,
COc1ccc(N(C(=O)c2ccccc2OC)C2C=CS(=O)(=O)C2)c(OC)c1 (configuration not stated),2,5,-4,7,0,-5,nt,
SMILES,dFosB act-1,EBNA-1 inh,ZTA DNA inh,PolyA inh,NALP1 yeast inh,NALP3 yeast inh,dFosB act-2,others
Cn1c(=O)c2ncn(CC(=O)Nc3nc(-c4ccc(Cl)cc4)cs3)c2n(C)c1=O,24*,-4,5,0,23,0,1,
O=c1[nH]c2c(s1)C(c1ccccc1)C1C3CCC(C3)C1S2 (configuration not stated),-9,-1,7,-14,0,16,nt,
Cc1c(Cc2ccccc2)sc(NC(=O)c2ccco2)c1C(N)=O,21*,2,5,-63,4,85*,3,NALP3 confirm=92*;Casp1 ASC ctr=95*;NALP3 retest=86*
O=C(CCNC(=O)Cn1ccc2ccccc2c1=O)NCCc1ccc(Cl)cc1,33*,10,10,2,21,5,-7,
O=C(NC(Nc1nc2ccc([N+](=O)[O-])cc2s1)(C(F)(F)F)C(F)(F)F)c1cccnc1,-6,5,4,3,23,12,nt,
O=C(Nc1ccc2oc(-c3ccccc3F)nc2c1)c1cncc(Br)c1,22*,0,1,13,0,2,1,
CN(C)CCCN(C(=O)CCSc1ccccc1)c1nc2cc3c(cc2s1)OCO3,15,-4,-15,12,-5,22,nt,
Clc1ccc(-c2nc(-c3ccncc3)no2)c(Cl)c1,3,7,-18,-12,nt,21,nt,
NC(=O)CN1CCN(CCN2C(=O)c3cccc4cccc(c34)C2=O)CC1,24*,-4,18,-1,15,-11,-9,
O=C(COC(=O)CSc1nnc(-c2ccc(Cl)cc2)o1)NCc1ccc2c(c1)OCO2,24*,2,-1,-22,8,19,3,
CCCCN(CC)CCCNC(=S)Nc1ccc2nc(N3CCN(C)CC3)cc(C)c2c1,15,8,13,6,-9,-2,nt,
COCCn1c(N)c(N(Cc2ccccc2)C(=O)c2ccc(-c3ccc(Cl)cc3)o2)c(=O)[nH]c1=O,23*,2,-10,3,nt,14,1,
